Inconclusive results are not listed. The source made the active and inactive calls. Unless noted, calls come from the whole dose curve; as a rule, active = well fitted curve in the direction sought with a large enough effect in the repeat runs; inconclusive = weak or mixed curves; inactive = no such curve, though single readings can be large; an effect the other way counts as inactive or inconclusive.
Key:
[1] = qHTS assay for small molecule agonists of the p53 signaling pathway (AID 651631; calls by dose curve; note: nearly all actives have a fitted effect of over 15% in size)
Method in brief: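 Readout was fluorescence from the LiveBLAzer FRET substrate, applied for 2 h at room temperature after 16 h compound exposure at 37 °C. Cells were the p53RE-bla HCT-116 line, with beta-lactamase driven by p53 response elements.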

[2] = qHTS assay for small molecules that induce genotoxicity in human embryonic kidney cells expressing luciferase-tagged ATAD5 (AID 651632); note: nearly all actives have a fitted effect of over 15% in size
Method in brief: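 Test compounds were delivered by pin tool onto HEK293T reporter cells (2,000/well) expressing ATAD5 fused to luciferase. After 16 hr at 37C, 5% CO2, Amplite was added for 30 min at room temperature and luminescence was measured.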

[3] = qHTS assay for small molecule agonists of the p53 signaling pathway - cell viability (AID 651633; calls by dose curve; note: series mostly up to about 83 µM; nearly all actives have a fitted effect of over 30% in size)
Method in brief: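 Viability counter-read: CellTiter-Glo luminescence (30 min, room temperature) in the same p53RE-bla plates. These plates had been exposed to compounds for 16 h at 37 C.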

[4] = qHTS assay for small molecules that induce genotoxicity in human embryonic kidney cells expressing luciferase-tagged ATAD5 - cell viability (AID 651634; calls by dose curve; note: nearly all actives have a fitted effect of over 25% in size)
Method in brief: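 Quantitative high-throughput format. HEK293T cells expressing ATAD5 fused to luciferase were plated at 2,000 cells/well and treated 15.5 hr with compound versus DMSO. Viability was determined by fluorescent live-cell protease substrate, 30 min at 37C.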

[5] = qHTS assay for small molecule disruptors of the mitochondrial membrane potential - cell viability (AID 720634; calls by dose curve;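 note: human HepG2 liver cancer cells; series mostly up to about 83 µM; nearly all actives have a fitted effect of over 20% in size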)
Method in brief: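 Same-well counter-screen: following the MMP dye addition, CellTiter-Glo was added to 1 hr compound-treated HepG2 cells and luminescence read after 30 min at room temperature.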

[6] = qHTS assay to test for compound auto fluorescence at 590 nm (red) in HepG2 cells (AID 720674)
Method in brief: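 We screened compounds on adherent HepG2 cells, incubating them for an hour at 37 C in 5% CO2 before reading emission at 590 nm under 540 nm excitation; values reflect equivalence to Rose Bengal sodium fluorescence.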

[7] = qHTS assay to test for compound auto fluorescence at 535 nm (green) in HepG2 cells (AID 720675)
[8] = qHTS assay to test for compound auto fluorescence at 460 nm (blue) in HEK293 cells (AID 720678)
Method in brief: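 Blue read-out at excitation 405 nm and emission 460 nm follows overnight compound exposure of HEK293 cells at 37C in 5% CO2. Activity is given as auto fluorescence equivalency to triamterene.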

[9] = qHTS assay to test for compound auto fluorescence at 590 nm (red) in HEK293 cells (AID 720679)
Method in brief: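 Red channel, Ex/Em 540/590nm; signal expressed as equivalency to Rose Bengal sodium. HEK293, 2,000 cells/well, 10% dialyzed FBS; 23 nL compound pinned after 4-5 hr attachment; overnight 37C/5% CO2 before reading.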

[10] = qHTS assay to test for compound auto fluorescence at 535 nm (green) in HEK293 cells (AID 720680)
[11] = qHTS assay to test for compound auto fluorescence at 460 nm (blue) in HEK293 cell free culture (AID 720681)
Method in brief: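 Blue fluorescence (Ex 405/Em 460 nm, triamterene-equivalent) was read immediately after pin transfer of compound or DMSO into medium (DMEM, 10% FBS) without cells.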

[12] = qHTS assay to test for compound auto fluorescence at 535 nm (green) in HEK293 cell free culture (AID 720682)
Method in brief: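 Compounds were pin-transferred into cell-free DMEM with 10% FBS, and green fluorescence was read at excitation 485 nm and emission 535 nm. Intensities were expressed as fluorescein-equivalent values.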

[13] = qHTS assay to test for compound auto fluorescence at 590 nm (red) in HEK293 cell free culture (AID 720683)
Method in brief: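 Red-channel autofluorescence of compounds in culture medium (DMEM, 10% FBS), no cells, measured at 540/590 nm. Rose Bengal sodium is the reference fluorophore for equivalence.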

[14] = qHTS assay to test for compound auto fluorescence at 590 nm (red) in HepG2 cell free culture (AID 720684)
Method in brief: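 Cell-free; medium MEM + 10% FBS; compound or DMSO added by pintool; read Ex 540/Em 590 nm; Rose Bengal sodium as red reference fluorophore.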

[15] = qHTS assay to test for compound auto fluorescence at 460 nm (blue) in HepG2 cell free culture (AID 720685)
Method in brief: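 Cell-free plates of MEM plus 10% FBS received 23 nL compound or DMSO vehicle; blue-channel (405/460 nm) intensity scored against triamterene as reference fluorophore.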

[16] = qHTS assay to test for compound auto fluorescence at 535 nm (green) in HepG2 cell free culture (AID 720686)
[17] = qHTS assay to test for compound auto fluorescence at 460 nm (blue) in HepG2 cells (AID 720687)
Method in brief: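 Blue-channel autofluorescence (Ex/Em 405/460 nm, triamterene-equivalent) was measured after 1 hr compound exposure at 37 C, 5% CO2. Cells were HepG2, plated overnight at 37 C in MEM plus 10% FBS.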

[18] = target: Glucocorticoid receptor (Homo sapiens) (UniProt P04150); assay: qHTS assay to identify small molecule agonists of the glucocorticoid receptor (GR) signaling pathway (AID 720691; active = well fitted activation curve with a large enough effect in the signal ratio in the repeat runs, not every such curve was filed as active; the % refers to the signal ratio)
Chain of Glucocorticoid receptor (Homo sapiens) (P04150 whole entry, looked up): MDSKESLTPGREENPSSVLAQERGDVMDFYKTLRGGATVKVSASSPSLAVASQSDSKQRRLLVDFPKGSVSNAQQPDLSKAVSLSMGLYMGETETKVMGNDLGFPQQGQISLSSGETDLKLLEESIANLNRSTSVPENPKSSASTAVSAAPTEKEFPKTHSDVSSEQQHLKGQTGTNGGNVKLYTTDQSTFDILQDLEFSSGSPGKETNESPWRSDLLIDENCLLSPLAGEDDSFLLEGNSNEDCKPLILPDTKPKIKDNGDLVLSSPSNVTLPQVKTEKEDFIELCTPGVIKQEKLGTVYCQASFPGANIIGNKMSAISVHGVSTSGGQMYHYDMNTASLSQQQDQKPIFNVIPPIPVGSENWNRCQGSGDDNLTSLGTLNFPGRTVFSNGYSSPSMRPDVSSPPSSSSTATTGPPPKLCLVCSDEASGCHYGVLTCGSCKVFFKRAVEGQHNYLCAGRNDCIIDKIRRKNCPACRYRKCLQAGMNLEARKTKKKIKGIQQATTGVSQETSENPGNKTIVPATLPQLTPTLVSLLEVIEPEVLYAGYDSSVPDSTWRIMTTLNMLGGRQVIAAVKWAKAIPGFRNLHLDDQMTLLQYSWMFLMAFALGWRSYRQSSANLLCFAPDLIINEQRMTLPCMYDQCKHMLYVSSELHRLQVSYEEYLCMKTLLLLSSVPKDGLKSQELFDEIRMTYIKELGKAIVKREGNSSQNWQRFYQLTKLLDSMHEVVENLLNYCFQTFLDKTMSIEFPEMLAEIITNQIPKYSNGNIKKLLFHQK
Method in brief: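 A HeLa cervical cancer line expressing GR and a glucocorticoid response element-driven beta-lactamase gene is treated with compounds for 18 h; LiveBLAzer B/G FRET substrate is then applied and fluorescence read.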

[19] = target: Glucocorticoid receptor (Homo sapiens) (UniProt P04150); assay: qHTS assay to identify small molecule antagonists of the glucocorticoid receptor (GR) signaling pathway (AID 720692; active = well fitted inhibition curve with a large enough effect in the signal ratio in the repeat runs, not every such curve was filed as active; the % refers to the signal ratio)
Method in brief: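 GRE-bla HeLa line, dex-stimulated (5 nM final). Compound exposure 18 h, 37 C. Beta-lactamase FRET read after 2 h RT substrate.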

[20] = qHTS assay to identify small molecule antagonists of the glucocorticoid receptor (GR) signaling pathway - cell viability counter screen (AID 720693); note: nearly all actives have a fitted effect of over 55% in size
[21] = qHTS assay for identifying genotoxic compounds that show differential cytotoxicity against isogenic chicken DT40 cell lines with known DNA damage response pathways - wild type cell line (AID 743012); note: nearly all actives have a fitted effect of over 60% in size
Method in brief: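 300 wt DT40 cells/well; cpd (DMSO) pintool-transferred after ~0.5 h at 37 C/5% CO2; 40 h incubation; CellTiter-Glo added, 30 min RT; luminescence read.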

[22] = qHTS assay for identifying genotoxic compounds that show differential cytotoxicity against isogenic chicken DT40 cell lines with known DNA damage response pathways - Rev3 mutant cell line (AID 743014); note: nearly all actives have a fitted effect of over 55% in size
[23] = qHTS assay for identifying genotoxic compounds that show differential cytotoxicity against isogenic chicken DT40 cell lines with known DNA damage response pathways - Rad54/Ku70 mutant cell line (AID 743015); note: nearly all actives have a fitted effect of over 60% in size
[24] = qHTS assay to identify small molecule antagonists of the androgen receptor (AR) signaling pathway - cell viability counter screen (AID 743033; note: nearly all actives have a fitted effect of over 45% in size)
[25] = target: Androgen receptor (Homo sapiens) (UniProt P10275); assay: qHTS assay to identify small molecule antagonists of the androgen receptor (AR) signaling pathway (AID 743035; active = well fitted inhibition curve with a large enough effect in the signal ratio in the repeat runs, not every such curve was filed as active; the % refers to the signal ratio)
Chain of Androgen receptor (Homo sapiens) (P10275 whole entry, looked up): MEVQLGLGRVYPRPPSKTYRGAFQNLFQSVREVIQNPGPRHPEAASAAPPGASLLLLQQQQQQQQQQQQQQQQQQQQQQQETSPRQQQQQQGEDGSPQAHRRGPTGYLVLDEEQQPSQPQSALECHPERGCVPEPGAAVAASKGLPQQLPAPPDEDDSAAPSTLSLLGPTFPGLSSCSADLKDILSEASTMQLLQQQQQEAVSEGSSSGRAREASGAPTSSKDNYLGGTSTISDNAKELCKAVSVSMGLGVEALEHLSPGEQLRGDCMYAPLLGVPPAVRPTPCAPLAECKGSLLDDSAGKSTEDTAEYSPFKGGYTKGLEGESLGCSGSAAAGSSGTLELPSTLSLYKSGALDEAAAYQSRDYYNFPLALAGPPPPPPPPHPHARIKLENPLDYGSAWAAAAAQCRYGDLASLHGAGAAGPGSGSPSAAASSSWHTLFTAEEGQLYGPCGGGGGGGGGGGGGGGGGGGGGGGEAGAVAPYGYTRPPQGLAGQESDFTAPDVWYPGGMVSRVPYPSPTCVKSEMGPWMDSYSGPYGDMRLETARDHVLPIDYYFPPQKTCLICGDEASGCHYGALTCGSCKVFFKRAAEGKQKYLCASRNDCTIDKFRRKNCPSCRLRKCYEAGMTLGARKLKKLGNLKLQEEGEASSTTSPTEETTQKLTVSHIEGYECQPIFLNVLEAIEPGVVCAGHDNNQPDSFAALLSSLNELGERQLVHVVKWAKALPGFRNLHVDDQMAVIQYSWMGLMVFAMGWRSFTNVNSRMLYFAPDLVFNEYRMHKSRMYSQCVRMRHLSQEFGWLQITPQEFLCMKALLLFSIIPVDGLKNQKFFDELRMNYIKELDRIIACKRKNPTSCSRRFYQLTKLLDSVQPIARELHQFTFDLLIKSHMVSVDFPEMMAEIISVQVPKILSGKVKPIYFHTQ
Method in brief: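 In this cell-based reporter screen, compounds were tested in concentration series against R1881-activated HEK293 cells expressing beta-lactamase under UAS control; after 16 h at 37C, FRET substrate was added and fluorescence read 2 h later.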

Measured: Potency

CCCCCN(C)CCC(O)(P(=O)(O)O)P(=O)(O)O
inactive: all assays above
